E coli growth-1 = E. coli growth inhibition, primary screen, OD600. Escherichia coli growth, 23 h; active compounds read low. OD600 absorbance (concentration not given with the values). 0.21% of 330,000 active;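 active means OD600 absorbance below the run mean of sample wells minus 3.6 SD, in any replicate, cut at about 0.56 in these data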
AddAB inh = growth inhibition of E. coli expressing H. pylori AddAB, primary screen, AddAB inhibitor project, absorbance; inhibition, % at 11.9 µM; 0.29% of 330,000 active; in the data active means inhibition above about 12%;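 further: 0% = vehicle wells of infected cells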
E coli growth-2 = E. coli V3065 growth inhibition, primary screen, counter-screen for AddAB inhibitor project, absorbance, OD600 | AID 449728, 2010 | 0.27% of 330,000 active | 18 h | inhibition, % at 11.9 µM;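 active means inhibition above the campaign's mean inhibition across all tested compounds plus 3 SD, cut at about 9.9% in these data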;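 further: uninfected addAB+ strain grown without phage in ampicillin broth; 0% = DMSO wells and 100% = ciprofloxacin 0.95 µg/ml wells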
phage Ecoli inh = growth loss of phage-infected E. coli, primary screen, RecBCD inhibitor project, absorbance, with phage, HTS; inhibition, % at 11.9 µM; 0.26% of 360,000 active; AID 651602, 2012; in the data active means inhibition above about 11%
Tat export inh = E. coli Tat export inhibitors, primary screen, MC4100, TorA-mCherry reporter, fluorescence, single point; 0.036% of 340,000 active; inhibition, % at 10 µM; AID 488895, 2010;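 active means mean replicate inhibition at least 50% and at least half of replicates individually reaching 50%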;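 further: exported cargo escapes ClpAP degradation while cytoplasmic cargo is degraded and loses fluorescence; 0% = median of neutral control wells and 100% = median of NaSCN control wells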
AddAB confirm = growth loss of phage-infected E. coli expressing H. pylori AddAB, confirmation, AddAB inhibitor project, absorbance, E. coli V3065, T4 phage, triplicate. inhibition, % at 11.9 µM. OD; T4 phage with gene 2 nonsense mutations. shares compounds with AddAB inh. 64% of 880 active;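 active means mean inhibition above a set limit taken from the earlier primary screen, cut at about 13% in these data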;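 further: higher means less bacterial growth since AddAB block lets phage replicate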
RecBCD counter = growth loss of RecBCD+ E. coli with mutant T4 phage, counter-screen for AddAB inhibitor project, absorbance, V66 E. coli. shares compounds with AddAB inh. OD growth. inhibition, % at 11.9 µM. 73% of 880 active. AID 488955, 2010;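 active means mean inhibition above the mean of solvent-only control wells plus 3 SD, cut at about 4% in these data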;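 further: optical density read after an 18 h incubation at 37 °C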
Bact viability = bacterial viability inhibition counter-screen, confirmation, counter-screen for AddAB inhibitor project, absorbance; shares compounds with AddAB inh; absorbance (AddAB counterscreen); inhibition, % at 11.9 µM; 35% of 880 active; AID 488956, 2010; in the data active means inhibition above about 25%
The depositor's hits bear a star; . = no result given. In the library only some 0.5% were active in any assay of this set; here they are far more common.

SMILES	E coli growth-1	AddAB inh	E coli growth-2	phage Ecoli inh	Tat export inh	AddAB confirm	RecBCD counter	Bact viability
C#CCOCCOCCOCCNc1nc(N2CCN(C(=O)C(CC(N)=O)n3cc(C(N)C(C)C)nn3)CC2)nc(N2CCN(C(=O)C(CCCN=C(N)N)n3cc(C(N)C(C)CC)nn3)CC2)n1 (configuration not stated)	0.64	.	.	.	.	.	.	.
Cc1nn(CC(=O)NC2C(=O)N3C(C(=O)O)=C(CSc4nnnn4C)CSC23)cc1Br (configuration not stated)	0.46*	0	1	5	-11	.	.	.
O=C(C=Cc1ccccc1)c1ccccc1	0.66	.	.	.	.	.	.	.
CCCOc1ccccc1C=NNc1ccnc(=O)[nH]1	0.51	.	.	.	.	.	.	.
Cc1cc(Nc2cccc(Cl)c2)nc(NCc2ccccc2)n1	0.46*	0	1	4	-2	.	.	.
CCC[C@@H](CN1CCC[C@H]1CN1C(N)=NC[C@H]1CC(C)C)N1C[C@@H]([C@H](C)CC)N(CCc2ccc(Cl)c(Cl)c2)C1=N	0.078*	13*	16*	4	-1	-9	2	-7
CC1CCCCN1Cc1nc2c(c(=O)n(C)c(=O)n2C)n1Cc1c(F)cccc1Cl (configuration not stated)	0.72	35*	25*	.	0	-5	-1	-3
COc1ccccc1NC(=O)CN(Cc1ccco1)C(=O)c1ccc(=O)[nH]c1	0.69	0	-1	2	-3	.	.	.
O=C(Oc1c(Cl)cc(Cl)c2cccnc12)c1ccco1	0.056*	50*	48*	61*	-30	63*	60*	58*
CCC(Sc1nc2c(cnn2-c2ccc(Cl)cc2)c(=O)[nH]1)C(=O)OC (configuration not stated)	0.84	97*	43*	2	-12	0	1	0
COc1ccc(N2C(=O)C3CCCN3C2c2cccc(Br)c2)cc1 (configuration not stated)	0.78	3	-2	1	1	.	.	.
COc1ccc(N2CCN(C(=O)CSc3nnc4c(C)cc5c(C)cc(C)cc5n34)CC2)cc1	0.72	96*	94*	1	-3	-4	-1	-6
COc1ccc(C=NN2CCOCC2)cc1O	0.55*	.	.	.	.	.	.	.
O=C(O)CCCCCn1c(SCC(=O)c2ccc(O)c(O)c2)nc2ccsc2c1=O	0.67	1	-2	-2	-19	.	.	.
NS(=O)(=O)c1ccc(CCNC(=O)CSc2ccsc2[N+](=O)[O-])cc1	0.64	16*	15*	7	-1	40*	5.4*	32*
O=C1c2c(O)ccc(O)c2C(=O)c2c(NCCNCCO)ccc(NCCNCCO)c21	0.76	31*	32*	-1	11	52*	-3	51*
NC(=S)N/N=C/c1ccc(C(F)(F)F)cc1	.	0	2	4	-4	.	.	.
CCCCCCCCCCn1c2c(c(=N)c3c1CCC3)CCC2	0.22*	5	8	8	1	.	.	.
O=C(c1ccc([N+](=O)[O-])o1)N1CCOCC1	0.54	17*	11*	11	-13	64*	8.5*	16
Cc1ccc(OCC(=O)N2CCc3ccccc32)c([N+](=O)[O-])n1	0.67	24*	19*	8	4	46*	5.4*	43*
S=C(NCc1cccnc1)Nc1ccc(Cl)c(Cl)c1	0.49	11	11*	10	-12	.	.	.
COc1ccc(-n2c(C)cc(/C=N/Nc3nnc(C)n3N)c2C)cc1	.	14*	3	1	-17	6	1	-3
C/C(=C\C(=O)OCCCCCCCCC(=O)O)C[C@@H]1OC[C@H](C[C@@H]2O[C@H]2[C@@H](C)[C@H](C)O)[C@@H](O)[C@H]1O	.	18*	6	10	128*	7	18*	2
O=Cc1ccc(OCc2cccc(C(F)(F)F)c2)cc1O	0.61	13*	12*	10	-4	8	9.5*	6
O=C1CN(S(=O)(=O)c2cc(Br)ccc2Br)CCN1	0.69	2	0	2	-3	.	.	.
SMILES	E coli growth-1	AddAB inh	E coli growth-2	phage Ecoli inh	Tat export inh	AddAB confirm	RecBCD counter	Bact viability
Fc1cccc(C2NN=C(c3ccccc3)S2)c1 (configuration not stated)	0.73	1	2	1	-3	.	.	.
Cc1ccnc(NC(=O)c2ccccc2[N+](=O)[O-])c1	0.7	2	1	3	2	.	.	.
CC(C)CC(NC(=O)c1nc[nH]c1C(=O)NCc1ccccc1)C(=O)OC(C)(C)C (configuration not stated)	0.66	.	.	.	.	.	.	.
CCOC(=O)c1ccc(NC(=O)CSc2ccc(-c3cccnc3)nn2)cc1	.	16*	4	5	-15	3	4.1*	0
O=C(NCc1cccnc1)Nc1ccc2c(c1)OCO2	0.68	14*	0	3	0	-2	1	-1
CCCCCCCC(=O)N1CCN(c2cc3c(cc2F)c(=O)c(C(=O)O)cn3CC)CC1	0.097*	.	.	3	-1	.	.	.
CC(C)(C)OC(=O)CCC(C(=O)N1CCN(C(=O)OC(C)(C)C)CC1)n1cc(C(Cc2ccc(O)cc2)NC(=O)OC(C)(C)C)nn1 (configuration not stated)	0.66	.	.	.	.	.	.	.
O=C(NN=Cc1cc([N+](=O)[O-])ccc1O)c1cccc2cc[nH]c12	0.71	.	.	.	.	.	.	.
Cc1noc(NS(=O)(=O)c2ccc(N/C=C/C(=O)c3cccnc3)cc2)c1C	0.66	13*	8	2	-1	0	3	1
O=C(Nc1ccncc1)Nc1cccc(C(F)(F)F)c1	0.53	0	1	8	0	.	.	.
CCCS(=O)(=O)c1c(S(=O)(=O)CCC)c2c(C)cccn2c1C(N)=O	0.7	3	2	2	2	.	.	.
COc1cccc(C2=CC(=O)CC(c3ccc(Cl)cc3)C2)c1OC (configuration not stated)	0.71	.	.	.	.	.	.	.

Assay outcomes deposited in PubChem by several laboratories.
